Compounds with a hit are over-represented: about 2.8% of the library has one in this group of screens.
POLK inh = qHTS for Inhibitors of Polymerase Kappa; purified Pol kappa, fluorescent DNA synthesis assay, 10 min; Potency, µM (top dose mostly 107 µM), inactives show at the top dose activity, negative = inhibition, hits mostly inhibitors; DNA polymerase kappa (Homo sapiens), Q9UBT6; AID 588579, 2011; 400,000 compounds, 0.53% hits; also: potency is read from the fitted curve at half-maximal effect; % is scaled to controls: 0 for no effect and ±100 for the full control effect
Target sequence (Q9UBT6 whole entry, looked up): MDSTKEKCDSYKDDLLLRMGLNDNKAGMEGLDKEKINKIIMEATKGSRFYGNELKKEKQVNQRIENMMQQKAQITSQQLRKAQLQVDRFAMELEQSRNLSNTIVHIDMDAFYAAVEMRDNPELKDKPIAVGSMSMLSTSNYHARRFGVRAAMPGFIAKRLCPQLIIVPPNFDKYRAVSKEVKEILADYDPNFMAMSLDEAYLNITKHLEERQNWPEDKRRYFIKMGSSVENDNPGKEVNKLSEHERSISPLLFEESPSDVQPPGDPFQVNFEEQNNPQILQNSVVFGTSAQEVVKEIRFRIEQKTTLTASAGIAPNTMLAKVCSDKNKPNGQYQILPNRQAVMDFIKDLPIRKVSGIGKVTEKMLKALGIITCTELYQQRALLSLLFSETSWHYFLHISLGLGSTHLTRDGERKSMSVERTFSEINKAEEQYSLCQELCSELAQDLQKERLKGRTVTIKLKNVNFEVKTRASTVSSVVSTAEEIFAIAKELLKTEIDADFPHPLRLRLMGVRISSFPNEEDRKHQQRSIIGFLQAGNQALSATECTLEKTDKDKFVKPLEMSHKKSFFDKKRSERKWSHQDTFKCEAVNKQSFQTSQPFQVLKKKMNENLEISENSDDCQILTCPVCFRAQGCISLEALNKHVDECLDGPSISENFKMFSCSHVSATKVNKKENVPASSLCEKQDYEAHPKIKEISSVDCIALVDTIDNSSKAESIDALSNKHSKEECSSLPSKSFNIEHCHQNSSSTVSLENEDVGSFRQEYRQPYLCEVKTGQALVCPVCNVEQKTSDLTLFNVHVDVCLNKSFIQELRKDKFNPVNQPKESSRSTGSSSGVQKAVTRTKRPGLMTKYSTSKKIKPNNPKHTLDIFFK
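Activity was followed as the change in fluorescence between reads at 0 and 10 min after starting the reaction with 50 nM substrate. Beforehand, 10 nM polymerase had been preincubated with compound for 15 min at room temperature.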
POLI inh = qHTS for Inhibitors of Polymerase Iota. DNA polymerase iota (Homo sapiens), Q9UNA4. Pol iota fluorescent replication assay, 10 min. 390,000 compounds, 1% hits. Potency, µM (titrated, usually from 115 µM), for inactives: at the highest dose activity, negative = inhibition, hits mostly inhibitors. AID 588590, 2011; also: potency is read from the fitted curve at half-maximal effect
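Fluorescent replication assay read twice, at 0 min and 10 min after adding 50 nM (final) substrate. Enzyme (10 nM) and compounds were first incubated 15 min at room temperature; enzyme-free buffer wells were negative controls.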
WRN inhibitor = qHTS for Inhibitors of WRN Helicase; Bifunctional 3'-5' exonuclease/ATP-dependent helicase WRN (Homo sapiens), Q14191; WRN helicase unwinding, fluorescent forked duplex, kinetic; Potency, µM (highest dose often 114 µM), without a hit: at the highest dose activity change, negative = inhibition, actives largely listed as inhibitors; 360,000 compounds, 0.46% hits; AID 651768, 2012; also: potency is read from the fitted curve at half-maximal effect; % is scaled to controls: 0 for no effect and ±100 for the full control effect; nearly all actives have a fitted effect of over 55% in size
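Kinetic red-fluorescence monitoring (525/598 nm) tracks WRN helicase activity after 100 nM fluorophore-quencher forked duplex and 2 mM ATP are added to 20 nM enzyme pretreated 15 min at room temperature with compound.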
POLH inh = qHTS for Inhibitors of Polymerase Eta; Potency, µM (doses to about 114 µM), inactives show top-dose activity change, negative = inhibition, hits mostly inhibitors; recombinant Pol eta, fluorescent DNA replication assay; 390,000 compounds, 1.2% hits; DNA polymerase eta (Homo sapiens), Q9Y253; also: potency is read from the fitted curve at half-maximal effect; % is scaled to controls: 0 for no effect and ±100 for the full control effect
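Pol eta at 10 nM preincubated with compounds 15 min at room temperature; reaction started with fluorescent substrate (50 nM final) and read kinetically at 0 and 10 min.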
PI5P4K alpha inh = qHTS for Inhibitors of phosphatidylinositol 5-phosphate 4-kinase (PI5P4K) | AID 652105, 2013 | PI5P4Kalpha enzyme, ADP-Glo luminescence, 60 min; hits give low values | 330,000 compounds, 1.2% hits | max response, % | Phosphatidylinositol 5-phosphate 4-kinase type-2 alpha (Homo sapiens), P48426; active = max response of -50% or lower; inconclusive = between -30% and -50%; inactive = -30% or higher; also: value at the top dose of about 77 µM; % is scaled to controls: 0 for no effect and ±100 for the full control effect
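Luminescence from ADP-Glo served as readout of PI5P4Kalpha activity in a qHTS format. Reaction: enzyme, substrate, compound, ATP at 5 microM final, 60 min at RT.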
POLB inh = qHTS Assay for Inhibitors of DNA Polymerase Beta | Potency, µM (doses to about 114 µM), for the others: at the top dose activity change, negative = inhibition, most hits filed as inhibitors | Pol beta primer extension/strand displacement, fluorescence kinetic | 340,000 compounds, 1.3% hits; also: potency is read from the fitted curve at half-maximal effect; % is scaled to controls: 0 for no effect and ±100 for the full control effect
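Pol beta (10 nM) and compounds were preincubated 15 min at room temperature, then 50 nM substrate (final) started primer extension/strand displacement. Reads were taken at 0 and 10 min; concentration-response data were fitted to a four-parameter Hill equation.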
Starred values were filed as active, the others as inactive; ? = inconclusive; nt = no result shown; ! = a repeat was not active; [ ] = dose if it differs, or a comment. Unless noted, calls follow the shape of the dose curve; as a rule, active = well fitted curve in the direction sought with a large enough effect; inconclusive = small, poorly fitted or top-dose-only effect, or another doubt; inactive = no such curve, though single readings can be large; an effect the other way counts as inactive or inconclusive.

SMILES	POLK inh	POLI inh	WRN inhibitor	POLH inh	PI5P4K alpha inh	POLB inh
C[N+](C)(CCCCCI)c1ccc(/C=C/c2nc3ccccc3s2)cc1	45µM*	79µM*	nt	nt	nt	nt
CCN(CC)C(=O)c1ccc(COc2ccc(Cl)c(C)c2)o1	0%	27%	-4%[57.1 µM]	-22%	12	89µM*
CC(=O)c1c(C)[nH]c(C(=O)OCC(=O)N2CCc3ccccc3C2)c1C	2%	17%	1%	-2%	1	nt
CCOc1ccc(C)cc1S(=O)(=O)n1cnc2ccccc21	-3%	18%	-1%	-6%	0	-8%
Cc1ccc(-c2onc3ccc(C(=O)/C=C/N(C)C)cc23)cc1	-20%	0%	-12%	-26%	?	?
O=C(CCN1CCCCCC1)c1ccccc1	-7%	0%	-19%	-8%	9	0%
COc1cc(CCC(O)CC(=O)CCc2ccccc2)ccc1O (stereo unspecified)	-22%	79µM*	0%[11.6 µM]	-12%	-11	25µM*
O=S(c1cc(Cl)cc(Cl)c1O)c1cc(Cl)cc(Cl)c1O	-3%[19.4 µM]	nt	-13%	nt	-51*	nt
CCn1c(O)c(/C=C/C=C/C=Nc2ccccc2)sc1=S	-26%	?	-27%	-12%	-63*	1%
COc1ccc(CC(=O)OCC(=O)NCc2ccco2)cc1OC	1%	15%	0%	-14%	2	nt
O=C1c2cc(O)cc(O)c2OC[C@@H]1c1ccc(O)c(O)c1	15µM*	nt	nt	nt	nt	nt
CC1=NC(C(F)(F)F)(C(F)(F)F)C2=C(CC(C)(C)CC2=O)N1Cc1ccco1	-9%	25%	-14%	-7%	nt	0%
COc1ccc(-c2ccc(/C=N/N3C(=O)C4C5C=CC(C6CC56)C4C3=O)o2)c([N+](=O)[O-])c1 (stereo unspecified)	-8%	5%	-12%	?	-19	?
CN(C)CCOc1ncnc2c1oc1ccccc12	-3%	20%	3%	-15%	nt	17%
Nc1nc(Nc2cccc(Cl)c2)sc1C(=O)c1ccc(F)cc1	-7%[60.1 µM]	-22%	nt	?	nt	-19%
COc1cccc(C2c3c(oc4cc(C)cc(C)c4c3=O)C(=O)N2CCc2ccc(OC)c(OC)c2)c1 (stereo unspecified)	-6%	3%	nt	nt	nt	-16%
C/C=C\C=C/C(=O)Nc1cccc(C2=NOC3(C2)C[C@@H](C(N)=O)N(C(=O)c2ccc(Cl)cc2)C3)c1 (stereo partly specified)	-2%	4%	4%	-9%	-66*	-10%
COC(=O)[C@H](Cc1ccccc1)NS(=O)(=O)c1ccc(F)cc1Br	-11%	33%	1%	-5%	-1	nt
CCCCn1c(C)cc2c(c1=O)C1O[C@](c3ccsc3)(Cc3ccccc31)O2	nt	nt	nt	nt	nt	2.2µM*
O=C(O)C1=CC(=C(c2ccc(O)c(C(=O)O)c2)c2ccc(O)c(C(=O)O)c2)C=CC1=O	0.63µM*!	0.05µM*!	nt	0.13µM*	nt	0.022µM*
Cc1c(N=Cc2cc3c(cc2[N+](=O)[O-])OCO3)cccc1[N+](=O)[O-]	45µM*	7.9µM*	1%[11.6 µM]	?	-24	nt
Cc1c(NC(=O)c2ccco2)cccc1-c1nc2cccnc2s1	-19%	?	-14%[57.1 µM]	45µM*	?	-4%
O=C(/C=C/c1ccco1)OCc1nnc(-c2ccc(Cl)cc2)o1	-22%	?	-18%	-12%	-29	35µM*
CC(C)(C)c1ccc(OCCSc2nc(-c3cccs3)nc3cc(=O)[nH]n23)cc1	?	25%	nt	?	nt	32µM*
COCCCN(C(=O)c1cc2c(s1)CCC2)c1c(N)n(Cc2ccccc2)c(=O)[nH]c1=O	?	32µM*	?	?	?	13µM*
SMILES	POLK inh	POLI inh	WRN inhibitor	POLH inh	PI5P4K alpha inh	POLB inh
COc1ccc(Cn2c(=O)[nH]c3cc(C(=O)NCCC(C)C)ccc3c2=O)cc1	-2%	26%	nt	-17%	nt	15%
COc1ccc(OC)c(N=Nc2c(O)c3ccccc3[nH]c2=O)c1	-26%	?	-35%[11.6 µM]	40µM*	-11	nt
Cc1ccc(CNC(=O)CCc2nnc3ccc(N4CCC5(CC4)OCCO5)nn23)cc1	79µM*	?	4%[11.6 µM]	-13%	3	14%
CN(C)c1ccc(/C=c2\[nH]c(=O)/c(=C\c3ccc(N(C)C)cc3)[nH]c2=O)cc1	-14%	?	nt	nt	nt	nt
COc1ccccc1CCNC(=O)c1ccc2nc[nH]c2c1	-11%	1%	-6%	?	-26	45µM*
O=c1ccsc2ccccc12	-9%	2%	1%	-8%	1	nt
O=C1CCN(Cc2ccccc2)CCN1CCSc1ccccc1	?	79µM*!	1%	-5%	-2	-1%
Cc1ccc(C2C(C#N)=C(N)Oc3cc(C)oc(=O)c32)o1 (stereo unspecified)	11%	35%	4%	31%	0	2%
CCOC(=O)c1cc(C#N)c(=S)[nH]c1C	-34%	?	-7%	3%	-26	2%
S=c1[nH]c2cc(Cl)c3cccnc3c2o1	5%	44%	-9%[57.1 µM]	-15%	-53*	-1%
[S-]c1nnc(-c2ccc(Br)cc2)n1-c1ccccc1.[Zn+2]	-1%	2.8µM*	3%	6%	-5	0%
Oc1cc(Nc2ccccc2)cc2cccnc12	-28%	21%	nt	-4%	nt	nt
COc1ccccc1CN1CC2(CCN(C(=O)c3cnccn3)CC2)C1	5%[60.1 µM]	nt	nt	nt	nt	nt
CCCCCN1CC(O)=C(c2nc3ccccc3[nH]2)C1=N	-8%	67%	6%	6%	2	32µM*
O=C(NN1C(=O)/C(=C/c2cccc(O)c2)SC1=S)c1ccccc1O	-16%	?	-3%[11.6 µM]	?	-18	0%
CCOCCc1nn2c(=O)cc(COC(=O)CNC(=O)c3cccc(C)c3)nc2s1	0%	-5%	nt	-10%	nt	-8%
Cc1nc(SCc2ccc(F)cc2)n[nH]1	-4%	146%	-3%	2%	-4	2%
